Calls of active or inactive are those of the source. How the source made its calls: active means hit-call score of the fitted dose curve at least 0.9, where 1 is the maximum; inactive means score below 0.9.
What was measured:
[1] = CEETOX_H295R_ESTRADIOL: CeeTox H295R High-throughput Steroidogenesis Assay for Estradiol (AID 2283440); settings: actives raise or lower the signal;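 further: estradiol secreted into medium quantified by LC-MS/MS after dansyl derivatisation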
Outline: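 H295R adrenocortical cells were prestimulated with 10 uM forskolin for 48 h, then exposed to test chemical in 0.1% DMSO for 48 h. Medium estradiol was extracted with MTBE, dansyl-derivatized and quantified by HPLC-MS/MS; bidirectional fit versus DMSO.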

[2] = CEETOX_H295R_ESTRONE: CeeTox H295R High-throughput Steroidogenesis Assay for Estrone (AID 2283441); settings: actives raise or lower the signal;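 further: estrone secreted into medium measured by LC-MS/MS after dansyl derivatization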
Outline: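 H295R cells; 48 h forskolin (10 uM) prestimulation; 48 h compound exposure, 0.1% DMSO final. Medium estrone: MTBE extraction, dansyl derivatization, HPLC-MS/MS. Bidirectional fit vs DMSO.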

[3] = CEETOX_H295R_PROG: CeeTox H295R High-throughput Steroidogenesis Assay for Progesterone (PROG) (AID 2283442); settings: actives raise or lower the signal;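 on AC50: human H295R adrenal cells primed with 10 µM forskolin before dosing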
Outline: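 H295R human adrenal cells were prestimulated with 10 uM forskolin for 48 h, then exposed to test chemical (0.1% DMSO final) for 48 h. Medium progesterone was MTBE-extracted and quantified by HPLC-MS/MS, with bidirectional fitting against DMSO.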

[4] = read-out: Tumor necrosis factor receptor superfamily member 6 (Homo sapiens) (UniProt P25445); test: LTEA_HepaRG_FAS: Life Technologies and Expression Analysis (LTEA) Assay for Fas cell surface death receptor (FAS) using HepaRG (AID 2283447); settings: mRNA level, 48 h; actives raise or lower the signal
Outline: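 FAS transcript level was measured by TaqMan qRT-PCR against three housekeeping genes after 48 h chemical exposure. Cells were HepaRG, 0.5% DMSO vehicle, with a top concentration of 100 uM and half-log dilutions over eight points, in duplicate.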

[5] = read-out: Fatty acid synthase (Homo sapiens) (UniProt P49327); test: LTEA_HepaRG_FASN: Life Technologies and Expression Analysis (LTEA) Assay for Fatty Acid Synthase (FASN) using HepaRG (AID 2283448); settings: mRNA level, 48 h; actives raise or lower the signal
Outline: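 Differentiated human HepaRG cells were exposed for 48 h in serum-free induction medium to eight half-log concentrations up to 100 uM in 0.5% DMSO, in duplicate. FASN mRNA was quantified by TaqMan qRT-PCR, normalized to ACTB/GAPDH/POLR2A, and fitted bidirectionally against DMSO.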

[6] = read-out: Cyclin D2 (CCND2), CCND2 (gene 894); test: LTEA_HepaRG_CCND2: Life Technologies and Expression Analysis (LTEA) Assay for Cyclin D2 (CCND2) using HepaRG (AID 2283449); settings: mRNA level, 48 h; actives raise or lower the signal
Outline: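 Read-out is CCND2 mRNA level measured by qRT-PCR in human HepaRG liver cells and normalised to three housekeeping genes. Chemicals were applied for 48 h at up to 100 uM, with gain or loss fitted relative to 0.5% DMSO.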

[7] = read-out: Cyclin Dependent Kinase Inhibitor 1A (CDKN1A), CDKN1A (gene 1026); test: LTEA_HepaRG_CDKN1A: Life Technologies and Expression Analysis (LTEA) Assay for Cyclin Dependent Kinase Inhibitor 1A (CDKN1A) using HepaRG (AID 2283450); settings: mRNA level, 48 h; actives raise or lower the signal
Outline: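 Differentiated human HepaRG cells, pre-cultured 48 h, were exposed in duplicate for 48 h in serum-free induction medium to eight half-log concentrations up to 100 uM (0.5% DMSO). CDKN1A mRNA was measured by qRT-PCR, normalized to ACTB/GAPDH/POLR2A, bidirectionally fitted versus DMSO.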

[8] = read-out: Cyclin D1 (CCND1), CCND1 (gene 595); test: LTEA_HepaRG_CCND1: Life Technologies and Expression Analysis (LTEA) Assay for Cyclin D1 (CCND1) using HepaRG (AID 2283451); settings: mRNA level, 48 h; actives raise or lower the signal
Outline: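 Differentiated human HepaRG cells in serum-free induction medium were exposed 48 h to eight half-log concentrations up to 100 uM in 0.5% DMSO; mRNA quantified by TaqMan qRT-PCR, normalized to ACTB, GAPDH, POLR2A, fitted bidirectionally versus DMSO.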

[9] = read-out: catalase (CAT), CAT (gene 847); test: LTEA_HepaRG_CAT: Life Technologies and Expression Analysis (LTEA) Assay for catalase (CAT) using HepaRG (AID 2283452); settings: mRNA level, 48 h; actives raise or lower the signal
Outline: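 Expression of CAT was quantified by TaqMan qRT-PCR with ACTB/GAPDH/POLR2A normalization after 48 h chemical exposure of HepaRG. Eight-point half-log series, top 100 uM, in 0.5% DMSO; gain or loss fitted against vehicle.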

[10] = read-out: flavin-containing dimethylaniline monooxygenases 3 (FMO3), FMO3 (gene 2328); test: LTEA_HepaRG_FMO3: Life Technologies and Expression Analysis (LTEA) Assay for flavin-containing dimethylaniline monooxygenases 3 (FMO3) using HepaRG (AID 2283453); settings: mRNA level, 48 h; actives raise or lower the signal
Outline: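 HepaRG, 48 h exposure, 8-pt half-log series from 100 uM, 0.5% DMSO vehicle, duplicates; FMO3 transcript by Fluidigm TaqMan qRT-PCR, housekeeping-normalized; gain/loss fit vs DMSO.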

Fatty acid synthase (Homo sapiens), sequence (P49327 whole entry, looked up): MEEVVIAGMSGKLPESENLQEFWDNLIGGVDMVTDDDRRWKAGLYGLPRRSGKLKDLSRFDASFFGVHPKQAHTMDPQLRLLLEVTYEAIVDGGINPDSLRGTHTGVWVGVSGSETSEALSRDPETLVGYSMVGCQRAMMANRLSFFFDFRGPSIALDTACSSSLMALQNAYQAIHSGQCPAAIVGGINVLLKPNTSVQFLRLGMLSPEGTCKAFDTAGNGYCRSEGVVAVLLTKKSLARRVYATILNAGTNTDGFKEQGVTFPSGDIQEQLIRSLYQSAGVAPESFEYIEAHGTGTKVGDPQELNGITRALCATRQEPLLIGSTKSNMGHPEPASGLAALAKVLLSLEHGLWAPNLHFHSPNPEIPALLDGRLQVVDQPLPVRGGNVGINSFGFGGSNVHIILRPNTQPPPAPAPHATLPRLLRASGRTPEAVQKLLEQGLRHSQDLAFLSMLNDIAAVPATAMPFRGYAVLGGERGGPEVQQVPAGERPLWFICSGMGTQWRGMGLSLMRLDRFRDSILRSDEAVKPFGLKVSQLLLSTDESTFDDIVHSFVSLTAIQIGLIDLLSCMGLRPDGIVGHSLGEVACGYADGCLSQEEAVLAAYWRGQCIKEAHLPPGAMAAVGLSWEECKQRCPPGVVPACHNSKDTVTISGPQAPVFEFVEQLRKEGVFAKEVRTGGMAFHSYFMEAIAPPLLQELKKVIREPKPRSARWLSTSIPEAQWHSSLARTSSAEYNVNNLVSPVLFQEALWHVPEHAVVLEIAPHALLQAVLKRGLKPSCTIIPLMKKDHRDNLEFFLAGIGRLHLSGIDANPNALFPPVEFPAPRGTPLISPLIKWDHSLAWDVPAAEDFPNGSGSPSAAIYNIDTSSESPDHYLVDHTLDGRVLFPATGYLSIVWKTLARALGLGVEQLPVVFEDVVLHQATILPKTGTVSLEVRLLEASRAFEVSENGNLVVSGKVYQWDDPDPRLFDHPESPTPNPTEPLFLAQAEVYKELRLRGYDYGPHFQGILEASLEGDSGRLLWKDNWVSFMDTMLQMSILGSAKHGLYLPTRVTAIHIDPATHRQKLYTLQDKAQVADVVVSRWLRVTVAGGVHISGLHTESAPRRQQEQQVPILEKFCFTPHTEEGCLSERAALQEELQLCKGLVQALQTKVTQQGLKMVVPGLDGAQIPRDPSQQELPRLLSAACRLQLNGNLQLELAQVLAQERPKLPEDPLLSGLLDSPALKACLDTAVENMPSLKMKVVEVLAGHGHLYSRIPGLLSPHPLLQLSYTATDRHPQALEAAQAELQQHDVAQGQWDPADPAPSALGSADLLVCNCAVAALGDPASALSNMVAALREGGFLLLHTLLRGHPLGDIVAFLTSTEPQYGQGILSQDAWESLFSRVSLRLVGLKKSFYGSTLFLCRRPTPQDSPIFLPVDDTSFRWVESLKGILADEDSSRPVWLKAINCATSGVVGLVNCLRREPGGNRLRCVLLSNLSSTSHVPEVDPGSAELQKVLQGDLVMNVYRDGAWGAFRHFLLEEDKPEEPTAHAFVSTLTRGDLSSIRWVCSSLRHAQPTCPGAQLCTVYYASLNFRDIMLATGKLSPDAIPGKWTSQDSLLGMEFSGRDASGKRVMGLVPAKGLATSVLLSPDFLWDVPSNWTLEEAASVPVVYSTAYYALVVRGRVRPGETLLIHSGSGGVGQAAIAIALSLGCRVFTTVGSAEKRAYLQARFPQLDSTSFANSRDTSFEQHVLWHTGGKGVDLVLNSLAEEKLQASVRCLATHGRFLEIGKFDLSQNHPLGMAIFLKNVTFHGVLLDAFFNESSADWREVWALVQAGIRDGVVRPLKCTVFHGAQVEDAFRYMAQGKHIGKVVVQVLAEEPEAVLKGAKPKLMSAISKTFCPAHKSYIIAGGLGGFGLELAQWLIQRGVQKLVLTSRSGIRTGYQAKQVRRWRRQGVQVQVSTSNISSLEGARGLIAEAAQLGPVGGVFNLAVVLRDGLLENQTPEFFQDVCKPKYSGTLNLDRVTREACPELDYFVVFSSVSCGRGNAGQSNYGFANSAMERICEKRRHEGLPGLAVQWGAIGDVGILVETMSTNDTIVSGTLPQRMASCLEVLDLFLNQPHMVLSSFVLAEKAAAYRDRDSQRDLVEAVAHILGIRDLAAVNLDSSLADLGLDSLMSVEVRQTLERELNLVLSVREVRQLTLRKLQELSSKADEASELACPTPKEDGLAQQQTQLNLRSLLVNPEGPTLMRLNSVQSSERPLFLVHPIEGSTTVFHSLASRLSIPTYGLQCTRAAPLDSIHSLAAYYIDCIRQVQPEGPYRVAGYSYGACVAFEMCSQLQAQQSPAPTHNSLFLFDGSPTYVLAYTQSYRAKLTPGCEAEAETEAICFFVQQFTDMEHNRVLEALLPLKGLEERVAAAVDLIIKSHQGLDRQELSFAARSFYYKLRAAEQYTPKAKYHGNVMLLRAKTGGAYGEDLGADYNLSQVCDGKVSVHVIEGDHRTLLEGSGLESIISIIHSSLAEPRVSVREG

**Q.** Which results are given for `C=CC(=O)OCCCCCCOC(=O)C=C`?
**A.** outcome [1]: inactive; outcome [2]: inactive; outcome [3]: inactive

**Q.** For `O=C(O)c1cc(O)c2ccccc2c1O`, which outcome [1] is on record?
**A.** inactive

**Q.** And the outcome [2]?
**A.** inactive

**Q.** What about the AC50 [3] of the same compound?
**A.** 500 nM (active)

**Q.** Which outcome [4] does the source give for `Nc1ccc(C(=O)O)cc1` here?
**A.** inactive

**Q.** And the outcome [5]?
**A.** inactive

**Q.** And the outcome [6]?
**A.** inactive

**Q.** What about the outcome [7] of the same compound?
**A.** inactive

**Q.** And the outcome [8]?
**A.** inactive

**Q.** And the outcome [9]?
**A.** inactive

**Q.** And the outcome [10]?
**A.** inactive

**Q.** Which outcome [4] does the source give for `C1CNCCN1` here?
**A.** inactive

**Q.** What about the outcome [5] of the same compound?
**A.** inactive

**Q.** And the outcome [6]?
**A.** inactive

**Q.** And the outcome [7]?
**A.** inactive

**Q.** And the outcome [8]?
**A.** inactive

**Q.** And the outcome [9]?
**A.** inactive

**Q.** And the outcome [10]?
**A.** inactive

**Q.** With `COc1ccc(-c2coc3cc(O)cc(O)c3c2=O)cc1` as the compound, how does the outcome [1] read?
**A.** inactive

**Q.** What about the outcome [2] of the same compound?
**A.** inactive

**Q.** What about the AC50 [3] of the same compound?
**A.** 1810 nM (active)

**Q.** Which results are given for `CCN1CN(CC)CN(CC)C1`?
**A.** outcome [1]: inactive; outcome [2]: inactive; outcome [3]: inactive

**Q.** Which results are given for `CN(C)c1ccc2nc3ccc(=[N+](C)C)cc-3sc2c1`?
**A.** outcome [1]: inactive; outcome [2]: inactive; AC50 [3]: 617 nM (active)

**Q.** What does the source list for `CCOC(=O)C1=NN(c2ccc(Cl)cc2Cl)C(C)(C(=O)OCC)C1` (centres undefined)?
**A.** outcome [1]: inactive; outcome [2]: inactive; outcome [3]: inactive

**Q.** With `COc1ccc(C(=O)c2ccccc2)c(O)c1` as the compound, how does the outcome [1] read?
**A.** inactive

**Q.** What about the outcome [2] of the same compound?
**A.** inactive

**Q.** And the outcome [3]?
**A.** inactive

**Q.** Which AC50 [3] does the source give for `CC(C)(c1ccccc1)c1ccc(Nc2ccc(C(C)(C)c3ccccc3)cc2)cc1` here?
**A.** 1840 nM (active)

**Q.** With `Cc1ccc([N+](=O)[O-])cc1N` as the compound, how does the AC50 [3] read?
**A.** 30200 nM (active)

**Q.** What about the outcome [4] of the same compound?
**A.** inactive

**Q.** What about the outcome [7] of the same compound?
**A.** inactive

**Q.** What about the outcome [8] of the same compound?
**A.** inactive

**Q.** And the outcome [9]?
**A.** inactive

**Q.** And the outcome [10]?
**A.** inactive

**Q.** Which results are given for `C=C[C@@]1(C)CC(=O)[C@]2(O)[C@@]3(C)[C@@H](O)CCC(C)(C)[C@@H]3[C@H](O)[C@H](OC(C)=O)[C@@]2(C)O1`?
**A.** AC50 [1]: 774 nM (active); AC50 [2]: 719 nM (active); outcome [3]: inactive

**Q.** Which results are given for `O=C(OCc1ccccc1)c1ccc(O)cc1`?
**A.** AC50 [1]: 50000 nM (active); AC50 [2]: 37500 nM (active); AC50 [3]: 24600 nM (active)

**Q.** With `CC(C)(C)NC(=O)[C@H]1CC[C@H]2[C@@H]3CC[C@H]4NC(=O)C=C[C@]4(C)[C@H]3CC[C@]12C` as the compound, how does the AC50 [3] read?
**A.** 1570 nM (active)

— PubChem BioAssay (EPA / NIEHS)
